Screening results from PubChem BioAssay.
An excerpt weighted towards active compounds, which were near 4.6% of everything screened.
FAS TE block = FAS thioesterase (human) inhibition. recombinant FAS-TE, OMFH fluorogenic substrate, fluorescence endpoint. P49327. 360,000 tested, 0.67% active. inhibition, % at 15 µM;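 active means compounds whose normalised, plate-corrected inhibition of enzyme fluorescence in the single-dose primary screen is 50% or more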
ADAM10 inh = ADAM10 inhibition, QFRET primary screen. O14672. recombinant ADAM10, EDANS/DABCYL FRET peptide cleavage, 3 h. inhibition, % at 7 µM. 370,000 tested, 0.62% active. AID 720582;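 active means inhibition above a per-campaign cutoff equal to the mean of compounds falling between control-based bounds plus 3 SD, cut at about 20% in these data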
proKLK7 act = activates the human kallikrein-7 zymogen | P49862 | purified proKLK7, EDANS-DABCYL substrate fluorescence; 100% is mature enzyme control, 0% vehicle | activation, % at 7 µM | 370,000 tested, 0.9% active | AID 652039;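 active means activation above the mean of all tested compounds plus 3 SD, computed per campaign excluding outliers beyond control limits, cut at about 13% in these data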
GRIN3A LBD mod = modulates the human NR3A ligand-binding domain; NR3A LBD differential scanning fluorimetry, Tm shift; 0% = protein alone, 100% = glycine-bound protein; 340,000 tested, 2.5% active; Tm shift relative to glycine control, % at 25 µM; AID 1259313;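 active means melting temperature shift of at least 10% of the positive control shift, at one fixed dose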
ADAM17 inh = ADAM17 inhibition, QFRET primary screen; 370,000 tested, 0.83% active; recombinant ADAM17, EDANS/DABCYL FRET peptide cleavage; P78536; inhibition, % at 6.95 µM;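 active means inhibition above the mean of compounds lying between control limits plus 3 SD, set per campaign, cut at about 8.5% in these data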
FAS-TE conf = confirmation of human fatty acid synthase thioesterase inhibitors. recombinant FAS-TE, OMFH fluorogenic substrate, fluorescence. 2,300 tested, 45% active. shares compounds with FAS TE block. inhibition, % at 15 µM;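 active means compounds inhibiting the enzyme by at least 50% at 15 µM in any one of the replicates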
proKLK7 act conf = confirmation of human kallikrein-7 zymogen activators; purified proKLK7, EDANS-DABCYL substrate fluorescence; scaled: vehicle 0, mature enzyme 100; AID 686949; activation, % at 7 µM; shares compounds with proKLK7 act; 3,200 tested, 68% active;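 active means activation, as change over the incubation, above the mean of all tested compounds plus 3 SD, cut at about 13% in these data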
EDANS-DABCYL int = fluorescence interference counter-screen for KLK7 activators | activation, % at 7 µM | 3,200 tested, 80% active | shares compounds with proKLK7 act | EDANS-DABCYL substrate fluorescence interference, no enzyme, 4 h; solvent 0%, active enzyme control 100% | AID 686952;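 active means activation above the all-compound mean plus 3 SD, ignoring values outside control-based bounds, cut at about 4.8% in these data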;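 further: value is the 4 h activation minus the activation read at time zero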
ADAM10 confirm = confirmation of inhibitors of human ADAM10 | AID 743208 | 2,100 tested, 1% active | shares compounds with ADAM10 inh | inhibition, % at 6.95 µM | ADAM10 QFRET peptide cleavage, EDANS fluorescence;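 active means inhibition above about 20% chosen separately for each screening run, limit read from the data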
ADAM17 counter = inhibits human ADAM17 in ADAM10 exosite counter-screen; AID 743214; inhibition, % at 6.95 µM; 2,100 tested, 0.5% active; shares compounds with ADAM10 inh; ADAM17 QFRET peptide cleavage, EDANS fluorescence;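 active means mean triplicate inhibition above the solvent-only control wells' mean plus 3 SD, cut at about 12% in these data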
Large screens that a line does not name were inactive (follow-up assays come after a bar, where shown).

CSc1nc(N)c(N=Nc2ccc([As](=O)(O)O)cc2)c(=O)[nH]1	FAS TE block 53.7, ADAM17 inh 9.1 | FAS-TE conf 59.2
CCOC(=O)C1=C(C(=O)OCC)C2(c3ccccc3)c3ccccc3C1(C)N2C (stereo unspecified)	none (no result: FAS TE block, GRIN3A LBD mod)
O=c1[nH]c2ccccc2n1C1CCN(C(c2nnnn2-c2ccc3c(c2)OCCO3)C2CC2)CC1 (stereo unspecified)	none (no result: GRIN3A LBD mod)
O=C(N/N=C/c1c(O)n(C2CCCCC2)c(=S)[nH]c1=O)c1ccccc1	none
O=S(=O)(c1ccc2ccccc2c1)N1Cc2cc(Br)ccc2-n2nncc2C1	none (no result: FAS TE block, GRIN3A LBD mod)
Cc1ccccc1-c1ccc2c(c1)C1c3c(-c4ccccc4)nnn3-c3ccccc3C(=O)N1CC2 (stereo unspecified)	FAS TE block 78.6 (no result: GRIN3A LBD mod) | FAS-TE conf inactive
CCOC(=O)[C@]12Cc3cc4ccccc4cc3[C@H]1N(Cc1ccccc1)C(=O)c1cc(OC)ccc12	FAS TE block 64.8 (no result: GRIN3A LBD mod) | FAS-TE conf inactive
Cc1cc(=O)oc2cc(OCC(=O)N3CCN(C(C)c4ccccc4)CC3)c(Cl)cc12 (stereo unspecified)	FAS TE block 59.6, proKLK7 act 37.7 | FAS-TE conf 67.3 | proKLK7 act conf 63.1 | EDANS-DABCYL int 75.2
O=C(N/N=C/c1c(O)n(C2CCCCC2)c(=S)[nH]c1=O)c1ccccc1O	FAS TE block 55.4, GRIN3A LBD mod 21.8 | FAS-TE conf 41.9
COc1cccc(C(c2nnnn2-c2ccc3c(c2)OCCO3)N2CCC(n3c(=O)[nH]c4ccccc43)CC2)c1OC (stereo unspecified)	FAS TE block 71.7, ADAM10 inh 20.5 (no result: GRIN3A LBD mod) | FAS-TE conf inactive | ADAM10 confirm inactive | ADAM17 counter inactive
O=C(O)c1cc(S(=O)(=O)N2CC3CC(C2)c2cccc(=O)n2C3)ccc1F (stereo unspecified)	none (no result: FAS TE block, GRIN3A LBD mod)
CCOC(=O)[C@]12Cc3cc(Cl)ccc3[C@H]1N(CC(=O)OC)C(=O)c1ccccc12	FAS TE block 55.4 (no result: ADAM10 inh, proKLK7 act, GRIN3A LBD mod, ADAM17 inh) | FAS-TE conf inactive
Cc1ccc(OC(=O)N(C)C[C@@H]2OCc3ccccc3-c3c(n(C)c4ccccc34)C(=O)N([C@H](C)CO)C[C@H]2C)cc1	none (no result: FAS TE block, GRIN3A LBD mod)
O=C1NCN(c2ccccc2)C12CCN(C(c1cccc3ccccc13)c1nnnn1-c1ccc3c(c1)OCCO3)CC2 (stereo unspecified)	FAS TE block 87.5 (no result: GRIN3A LBD mod) | FAS-TE conf inactive
O=[N+]([O-])c1ccc(NCc2ccc(Cl)cc2)c2ccncc12	FAS TE block 73.0 | FAS-TE conf 58.4
CCOC(=O)[C@]12Cc3cc(OC)ccc3[C@H]1N(C)C(=O)c1ccccc12	none (no result: GRIN3A LBD mod)
CCOC(=O)[C@]12Cc3cc(OC)ccc3[C@H]1N(C1CCCCC1)C(=O)c1ccccc12	FAS TE block 77.4 (no result: GRIN3A LBD mod) | FAS-TE conf 71.9
C[C@H](NC(=O)OCc1ccccc1)[P+](=O)O	none (no result: FAS TE block, GRIN3A LBD mod)
O=C(NC1CN2CCC1CC2)c1ccc(Cl)cc1 (stereo unspecified)	none (no result: FAS TE block, GRIN3A LBD mod)
O=C1NCN(c2ccccc2)C12CCN(C(c1cc3ccccc3o1)c1nnnn1-c1ccc3c(c1)OCCO3)CC2 (stereo unspecified)	FAS TE block 74.2 (no result: GRIN3A LBD mod) | FAS-TE conf inactive
CCOC(=O)[C@]12Cc3cc(Cl)ccc3[C@H]1N(Cc1ccccc1)C(=O)c1cc(OC)ccc12	none (no result: GRIN3A LBD mod)
O=c1[nH]c2ccccc2n1C1CCN(C(c2cc3ccccc3o2)c2nnnn2Cc2ccccc2)CC1 (stereo unspecified)	FAS TE block 61.3, ADAM10 inh 23.4 (no result: GRIN3A LBD mod) | FAS-TE conf inactive | ADAM10 confirm inactive | ADAM17 counter inactive
O=C1NCN(c2ccccc2)C12CCN(C(c1ccccc1)c1nnnn1-c1ccc3c(c1)OCCO3)CC2 (stereo unspecified)	none (no result: GRIN3A LBD mod)
CCOC(=O)[C@]12Cc3cc4ccccc4cc3[C@H]1N(Cc1ccccc1)C(=O)c1ccccc12	FAS TE block 61.2 (no result: GRIN3A LBD mod) | FAS-TE conf inactive
O=C1NCN(c2ccccc2)C12CCN(C(c1nnnn1-c1ccc3c(c1)OCCO3)C1CC1)CC2 (stereo unspecified)	none (no result: GRIN3A LBD mod)
Cc1cc(N2CCNC[C@@H]2C)ccc1N1CCN[C@@H](C)C1	none (no result: FAS TE block, GRIN3A LBD mod)
O=[N+]([O-])c1ccc(NCc2ccccc2)c2nonc12	none (no result: FAS TE block)
N#Cc1ccc2nc(-c3ccc(CN4CCC(n5nnc6ccccc65)CC4)cc3)c(-c3ccccc3)nc2c1	none (no result: FAS TE block, GRIN3A LBD mod)
COC(=O)C1=C(c2ccc(OC(F)(F)F)cc2)C[C@@H]2CC[C@H]1N2C(=O)N1CCc2cc(OC)c(OC)cc2C1	none (no result: FAS TE block, GRIN3A LBD mod)
CCOC(=O)[C@]12Cc3cc(Cl)ccc3[C@H]1N(C(C)C)C(=O)c1ccccc12	FAS TE block 67.6 (no result: GRIN3A LBD mod) | FAS-TE conf inactive
O=[N+]([O-])c1ccc(C(c2ccc([N+](=O)[O-])cc2)c2ccc([N+](=O)[O-])cc2)cc1	none
CCOC(=O)[C@]12Cc3cc(Cl)ccc3[C@H]1N(C)C(=O)c1ccccc12	none (no result: GRIN3A LBD mod)
COc1ccc(C(c2nnnn2-c2c(C)cccc2C)N2CCC3(CC2)C(=O)NCN3c2ccccc2)cc1 (stereo unspecified)	FAS TE block 50.5 (no result: GRIN3A LBD mod) | FAS-TE conf inactive
CCOC(=O)[C@]12Cc3cc(Cl)ccc3[C@H]1N(C1CCCCC1)C(=O)c1ccccc12	FAS TE block 76.8 (no result: ADAM10 inh, proKLK7 act, GRIN3A LBD mod, ADAM17 inh) | FAS-TE conf 70.8
CC(C)(C)n1nnnc1C1CN=C(c2ccccc2)c2cc(Cl)ccc2N1 (stereo unspecified)	none (no result: FAS TE block, GRIN3A LBD mod)
COc1ccc(N=Nc2c(O)[nH]c(=S)[nH]c2=O)cc1	none
CCCCCN1C(=O)c2cc(OC)ccc2[C@@]2(C(=O)OCC)Cc3cc(Cl)ccc3[C@@H]12	FAS TE block 85.3 (no result: GRIN3A LBD mod) | FAS-TE conf inactive
Cc1[nH]n(-c2ccccc2)c(=O)c1C(c1ccc([N+](=O)[O-])cc1)c1c(C)[nH]n(-c2ccccc2)c1=O	FAS TE block 85.4 (no result: ADAM10 inh, proKLK7 act, ADAM17 inh) | FAS-TE conf 79.0
CC(C)(C)n1nnnc1C(c1cccc2ccccc12)N1CCC2(CC1)C(=O)NCN2c1ccccc1 (stereo unspecified)	FAS TE block 76.8 (no result: GRIN3A LBD mod) | FAS-TE conf inactive
